Only some compounds are listed: those with a hit (about 5.1% of all), similar ones and a draw of the others.
ROMK primary = ROMK potassium channel modulators, primary screen, cell-based, thallium flux, MLSMR library; ATP-sensitive inward rectifier potassium channel 1 (Homo sapiens), P48048; Tet-inducible ROMK, thallium flux fluorescence; actives lie on both sides; B-score at 10 µM; 2% of 130,000 active;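 active = signal ratio slope over the read window, or its plate-corrected B-score, at least 3 SD from the plate mean, either direction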;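 note: B-score of the F/F0 ratio slope over 7 to 12 s after thallium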
RAM network inh = inhibitors of the yeast RAM network, primary screen, dse1pr::URA3 reporter, 5-FOA selection. inhibition, % at 50 µM. S. cerevisiae dse1pr::URA3 reporter, 5-FOA growth OD615, 2 d; analog-sensitive cbk1-as2 kinase mutant strain. 1.8% of 190,000 active;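 active = inhibition above a set limit, 3 SD over mean compound inhibition, cut at about 8.4% in these data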;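 note: 0% = DMSO-only wells with no growth and 100% = 10 µM 1-NA-PP1 full growth; inhibition rescues growth on 5-FOA so higher OD means more RAM inhibition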
KCC2 mod = KCC2 cotransporter modulators, thallium flux, primary screen, cell-based, HEK293 KCC2, FluoZin-2 fluorescence, MLSMR; B-score of Tl+ flux slope (higher = more flux/activation; lower = inhibition) at 10 µM; AID 1456, 2008; 2.2% of 190,000 active; KCC2 cells, thallium flux FluoZin-2 fluorescence;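 active = thallium flux slope and its plate-corrected score both differing from the plate sample mean at a set confidence after two filtering rounds, in either direction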;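 note: slope of fluorescence scaled to starting intensity during 10 to 20 s after thallium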
S1P3 antagonist = S1P3 receptor antagonists, primary screen, cell-based | inhibition, % at 4.98 µM | Sphingosine 1-phosphate receptor 3 (Homo sapiens), Q99500 | AID 485, 2006 | 0.27% of 170,000 active | CHO S1P3 NFAT-BLA reporter, FRET fluorescence, antagonist mode;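 active = inhibition above the plate cutoff, the mean inhibition of test wells on that plate plus 3 SD, cut at about 28% in these data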;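 note: cells challenged with S1P at its EC80 of 0.8 µM; blue over green emission ratio from cleaved BLA substrate after 4 h stimulation; 0% = S1P-stimulated wells and 100% = unstimulated DMSO-only wells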
Target sequence (Q99500 whole entry, looked up): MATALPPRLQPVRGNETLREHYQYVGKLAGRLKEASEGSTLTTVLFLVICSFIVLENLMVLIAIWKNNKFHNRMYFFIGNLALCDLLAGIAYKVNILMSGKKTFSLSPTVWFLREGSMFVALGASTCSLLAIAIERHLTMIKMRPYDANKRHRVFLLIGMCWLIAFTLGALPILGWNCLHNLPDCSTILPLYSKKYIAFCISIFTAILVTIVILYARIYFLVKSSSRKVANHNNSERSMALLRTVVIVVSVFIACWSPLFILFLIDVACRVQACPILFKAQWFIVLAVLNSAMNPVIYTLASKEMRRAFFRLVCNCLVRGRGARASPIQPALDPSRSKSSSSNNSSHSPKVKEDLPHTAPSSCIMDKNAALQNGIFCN
S1P4 antag = S1P4 receptor antagonists, primary screen, cell-based | inhibition, % at 4.98 µM | S1P4-expressing cells, antagonist mode, reporter read-out | AID 1510, 2009 | 0.26% of 220,000 active; in the data active = inhibition above about 29%;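 note: 0% = wells stimulated with agonist and 100% = vehicle wells without agonist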
Target sequence (O95977 whole entry, looked up): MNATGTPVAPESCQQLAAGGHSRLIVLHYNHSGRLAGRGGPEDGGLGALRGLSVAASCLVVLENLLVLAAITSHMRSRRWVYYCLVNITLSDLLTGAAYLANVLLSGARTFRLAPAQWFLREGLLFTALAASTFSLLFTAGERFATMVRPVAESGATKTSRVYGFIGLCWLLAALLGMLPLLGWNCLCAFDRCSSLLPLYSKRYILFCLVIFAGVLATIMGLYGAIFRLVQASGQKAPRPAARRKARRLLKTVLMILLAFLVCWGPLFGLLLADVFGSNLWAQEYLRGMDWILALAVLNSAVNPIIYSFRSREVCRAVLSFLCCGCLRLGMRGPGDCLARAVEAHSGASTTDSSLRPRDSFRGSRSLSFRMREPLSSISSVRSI
S1P4 agonist = S1P4 receptor agonists, primary screen, cell-based. S1P4-expressing cell line, agonist reporter assay. activation, % at 4.98 µM. 0.35% of 220,000 active. AID 1509, 2009; in the data active = activation above about 11%;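 note: 0% = DMSO vehicle and 100% = reference agonist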
ROMK retest = ROMK channel modulator hit retest, confirmation, cell-based, thallium flux, duplicate, resupplied hits; fluorescence ratio; hits give low values; 54% of 3,000 active; AID 1917, 2009; shares compounds with ROMK primary; normalized thallium flux (F/F0 slope) at 10 µM;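 active = Flux at 10 µM at least 3 SD below or above vehicle control mean in one or both replicates; inconclusive = no clear call, values can overlap the other calls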
Active calls of the source: *; ? = inconclusive; . = no result given.

SMILES | ROMK primary | RAM network inh | KCC2 mod | S1P3 antagonist | S1P4 antag | S1P4 agonist | ROMK retest
Cc1cccc(OCC(=O)Nc2ccc3c(c2)OCO3)c1C | -0.588 | 4.5 | -0.0617 | 18.4 | -4.9 | -0.4 | .
O=C(c1ccccc1F)N1CCN(c2ccc([N+](=O)[O-])c3cccnc23)CC1 | -3.07 | 3.2 | -1.59 | 4.5 | -1.3 | 2.7 | .
C[C@@H]1C=C(C(=O)NCc2ccccc2)O[C@H](OCc2ccc(CO)cc2)C1 | . | 0.8 | 1.27 | -0.7 | 4.4 | -1.3 | .
CCOC(=O)C1=C(C)OC(N)=C(C#N)C1c1ccc(C)s1 (stereo not given) | 3.23* | 1.5 | -0.696 | -9.7 | -9.0 | 2.1 | 0.0639*
O=C1CC(/C=C/c2ccc([N+](=O)[O-])cc2)=Nc2ccccc2N1 | . | . | -0.784 | 9.3 | 12.6 | 0.1 | 0.0568*
NC(=O)C1=NOC(CNc2ncc(C(F)(F)F)cc2Cl)C1 (stereo not given) | 2.39* | 0.0 | -0.181 | . | -9.2 | 0.5 | 0.0884
Cc1noc(C)c1COC(=O)c1ccc2c(c1)S(=O)(=O)c1ccccc1C2=O | . | 2.8 | -1.21 | 5.1 | 12.8 | 0.6 | 0.0777
CCOc1ccc2[nH]c(=O)c(CN(Cc3ccco3)C(CC)c3nnnn3Cc3ccccc3)cc2c1 (stereo not given) | . | 3.0 | 1.45 | 12.3 | -0.3 | 0.1 | 0.0743
Cc1ccc(NC(=O)c2cc(S(=O)(=O)N3CCOCC3)c(Br)s2)cc1 | . | 5.0 | -0.652 | 5.4 | -17.5 | -2.3 | 0.0806
O=C(CCS(=O)(=O)c1cccs1)N1CCN(c2ccc(F)cc2)CC1 | 0.175 | 1.1 | . | . | -3.9 | 1.2 | .
O=C(Nc1cc(S(=O)(=O)N2CCCCC2)ccc1O)c1ccccc1NS(=O)(=O)c1ccc(F)cc1 | 3.31* | 6.8 | -0.0863 | 4.8 | -2.4 | -0.5 | 0.0892
Cc1ccc(C(=O)Nc2ccnc(-c3cccnc3)n2)cc1 | 4.57* | 2.2 | 0.501 | -12.0 | 25.0 | 0.6 | 0.111*
CC1(C)OC(C)(C)/C(=C/Nc2ccccc2)C1=O | 1.73 | -0.4 | 0.476 | -3.3 | -1.7 | 1.3 | .
O=C(c1ccccc1F)N1CCN(c2ccc([N+](=O)[O-])c(N3CCOCC3)c2)CC1 | 0.179 | 0.6 | -1.3 | -8.2 | -2.5 | 0.1 | .
N#CC1=C(SCC(=O)NC23CC4CC(CC(C4)C2)C3)NC(=O)C(C#N)C12CCCCC2 (stereo not given) | -3.69* | 1.7 | . | -22.4 | -17.9 | -0.4 | 0.0569*
Cc1nc(-c2ccc(S(=O)(=O)Oc3ccccc3Cl)s2)cs1 | . | . | . | -4.5 | 2.4 | 0.6 | .
c1ccc(-c2nnc(-c3ccccc3)c(-c3c[nH]c4ccccc34)n2)cc1 | . | 6.1 | 1.3 | . | -2.3 | 1.2 | .
O=C1c2cccc3c([N+](=O)[O-])ccc(c23)C(=O)N1c1ccc(Cl)cn1 | -3.72* | 0.8 | . | . | 22.9 | 4.9 | 0.0476*
CCOC(=O)C1=NNC2(c3ccccc3)C(=O)N(c3cccc(Br)c3)C(=O)C12 (stereo not given) | -1.53 | 0.4 | -1.03 | 22.1 | -12.0 | 2.7 | .
COc1ccc(C(=O)NCCSC2CCCCC2)cc1 | -2.21* | 3.0 | -0.635 | 8.9 | -21.6 | 0.3 | ?
CC(=O)Nc1ccc(NC(=O)CN(C)CC(=O)Nc2ccccc2Br)cc1 | 0.952 | 0.1 | -1.38 | -16.8 | 0.1 | -1.8 | .
Cc1ccc2nc(NCCO)nc(-c3ccccc3)c2c1 | . | 3.4 | 0.825 | 2.1 | -20.6 | -2.7 | 0.0748
CCOC(=O)c1c(C)n(C)c2ccc(OC)c(NC(=O)CCN3CCC(Cc4ccccc4)CC3)c12 | . | . | -0.469 | -20.8 | 9.6 | -1.3 | 0.0626*
COc1ccc(C(=O)N2CCN(c3ccc([N+](=O)[O-])c(NCCc4ccc(OC)c(OC)c4)c3)CC2)cc1 | . | 4.0 | -0.0287 | 3.5 | -8.9 | -2.7 | 0.06*
CC(=O)/C(=N\Nc1ccccc1)Sc1nncn1C | . | -1.2 | 0.759 | -12.5 | -15.6 | 0.4 | .
SMILES | ROMK primary | RAM network inh | KCC2 mod | S1P3 antagonist | S1P4 antag | S1P4 agonist | ROMK retest
Cc1cc(NC(=O)CCS(=O)(=O)c2nc(-c3ccccc3)cc(C(F)(F)F)n2)no1 | . | 1.5 | . | -34.3 | . | . | .
c1ccc2c(-c3ccncc3)c[nH]c2c1 | 3.95* | -0.1 | . | -15.4 | 2.1 | 0.8 | 0.0912
COc1ccccc1-n1cc(CN2CCN(C3CCCCC3)C(CCO)C2)cn1 (stereo not given) | -0.0519 | -0.2 | 0.364 | -3.3 | -20.8 | 1.5 | .
CCCC1=C(C(=O)OCC)C(c2cccnc2)n2nc(C)nc2N1 (stereo not given) | . | . | -0.309 | -20.2 | 0.0 | -0.6 | .
CC(C)C(c1nnnn1Cc1ccc(F)cc1)N1CCN(C2CCCC2)CC1 (stereo not given) | -4.63* | 2.6 | -0.0211 | -11.2 | 14.3 | 1.5 | 0.0589*
O=c1c2cc(Cl)ccc2nc(-c2ccc(Cl)c(Cl)c2)n1O | . | . | . | -10.3 | -12.3 | 1.0 | 0.182*
CCOC(=O)CN1C(=O)CSc2ccc(S(=O)(=O)N3CCCC3)cc21 | -0.00473 | . | -0.07 | -11.9 | -5.2 | 1.4 | .
COc1cccc(CC2(CO)CCCN(Cc3c(C)cc(C)cc3-n3cccn3)C2)c1 (stereo not given) | -3.65* | -1.0 | -1.34 | 6.1 | 18.1 | 1.6 | 0.0549*
CNC(=O)Cn1nc(-c2ccc(C)c(S(=O)(=O)N(C)C)c2)c2ccccc2c1=O | -0.592 | -0.7 | -0.0212 | . | 0.3 | 1.7 | .
COc1cccc(CNCCc2c[nH]c3ccccc23)c1OCc1ccccc1 | . | 0.2 | 0.578 | -1.9 | -2.8 | -3.5 | 0.0587*
CCc1cccc(NC(=O)CSC2=NS(=O)(=O)c3ccccc32)c1 | . | 0.7 | . | . | -7.1 | 0.4 | 0.0594*
Cc1cccc(C(=O)NCCN2CCOCC2)c1[N+](=O)[O-] | -0.0628 | 0.4 | 1.27 | -1.7 | -4.2 | 0.6 | .
Cc1ccnc(NC(c2ccccc2O)c2oc(CO)cc(=O)c2O)c1 (stereo not given) | -0.153 | 0.5 | 0.00459 | -3.7 | -13.1 | -1.6 | .
COc1cc2c(cc1OC)CN(CC(=O)Nc1ccc3c(c1)OC(F)(F)O3)CC2 | 2.48* | -0.6 | -0.572 | . | -1.9 | 0.3 | 0.0784
Cc1cccc(-c2noc(CCCC(=O)Nc3ccc(C(N)=O)cc3)n2)c1 | -0.549 | 2.4 | . | . | -5.0 | 1.4 | .
CC1=NN(c2ccccc2)C(=O)/C1=C\C=C1\N(C)c2ccccc2C1(C)C | . | 0.9 | -1.55 | 12.1 | -10.4 | -0.1 | 0.063*
O=C(Nc1ccc(Cl)c(S(=O)(=O)N2CCOCC2)c1)c1ccccc1-c1ccc(C(F)(F)F)cc1 | -0.246 | 6.1 | 0.194 | 12.3 | 2.3 | -1.6 | .
C=CC[n+]1c(-c2ccc(Cl)cc2Cl)csc1Nc1ccc(NC(C)=O)cc1 | 2.54* | -0.7 | -0.784 | -14.1 | -0.4 | 2.0 | 0.0787
COc1ccc(C(=O)Nc2ccnc(-c3cccnc3)n2)cc1 | 4.37* | 1.1 | . | -8.0 | -5.0 | 0.5 | 0.104*

Screening data (PubChem)
